About 3,100 (1.1%) of roughly 290,000 compounds were called active. Rule as the data show it: active = inhibition above about 16% (passing the limit was not always enough); inactive = the rest. Many of the other results were omitted from the sample, so actives are more common in it than they were.
molecular target: Neuropeptides B/W receptor type 1 (Homo sapiens) (UniProt P48145); test: blockers of human neuropeptide B/W receptor 1 – cell-based, fluorescence, single concentration, primary screen (AID 1861); settings: GPR7-expressing cells, fluorescence antagonist assay; at 4.4 µM; hits give high values;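 also: cells stimulated with the agonist NPW; 0% = agonist with vehicle and 100% = vehicle without agonist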
Sequence (P48145 whole entry, looked up): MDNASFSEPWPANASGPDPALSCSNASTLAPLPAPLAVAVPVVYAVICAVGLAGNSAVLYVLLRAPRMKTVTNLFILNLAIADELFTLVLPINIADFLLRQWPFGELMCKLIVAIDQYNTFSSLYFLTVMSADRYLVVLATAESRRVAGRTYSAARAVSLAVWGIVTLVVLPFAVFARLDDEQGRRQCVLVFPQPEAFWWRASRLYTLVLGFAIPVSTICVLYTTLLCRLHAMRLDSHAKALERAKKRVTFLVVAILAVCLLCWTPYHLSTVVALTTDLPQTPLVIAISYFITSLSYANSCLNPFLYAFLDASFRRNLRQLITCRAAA

Compound | inhibition
COc1cc(-c2nn3c(-c4cccc(C)c4)nnc3s2)cc(OC)c1OC | 12.2% (inactive)
Cc1ccccc1NC(=O)CCNS(=O)(=O)c1ccc2[nH]c(=O)oc2c1 | -12.7% (inactive)
COc1cccc(CNS(=O)(=O)c2csc(C(N)=O)c2)c1 | -3.2% (inactive)
Cc1ccccc1N1CC(C(=O)Nc2ccc3c(c2)OCO3)CC1=O (configuration not stated) | -9.07% (inactive)
COc1cc(OC)c(-n2c(C)cc(C=O)c2C)cc1Cl | -3.29% (inactive)
O=C1CCC([N+](=O)[O-])C(c2ccccc2Br)N1 (configuration not stated) | -13.4% (inactive)
O=C(Cn1cnc2ccccc21)Nc1ccccc1-c1ccccc1 | -5.35% (inactive)
CC(C)CN(C(=O)c1cccc(S(=O)(=O)N2CCCCC2)c1)C1CCS(=O)(=O)C1 (configuration not stated) | 3.39% (inactive)
Cc1cc(=O)oc(C)c1C(=O)NC1CC(C)(C)NC(C)(C)C1 | 6.27% (inactive)
Clc1ccc(C2CC(c3cccs3)n3ncnc3N2)cc1Cl (configuration not stated) | 24.9% (active)
O=[N+]([O-])c1ccc(NC(=S)N2CCN(c3ccccn3)CC2)cc1 | -5.44% (inactive)
Cc1ccc(SCc2cc(=O)[nH]c(N3CCCCC3)n2)cc1 | 25.9% (active)
CC(C)CC(CCc1ccccc1)OS(N)(=O)=O (configuration not stated) | -8.91% (inactive)
CCCC(=O)Nc1nc2ccc(NC(=O)c3c(F)c(F)c(OC)c(F)c3F)cc2s1 | 36.2% (active)
CCOc1ccc(S(=O)(=O)NCCCn2ccnc2)cc1NC(C)=O | -14.2% (inactive)
COc1ccc(C(=O)CN2C(=O)NC(C)(c3ccc(C)cc3)C2=O)cc1OC (configuration not stated) | 22.6% (inactive)
O=C(NCCc1ccccn1)c1cccnc1Oc1ccc(Cl)cc1 | -10.8% (inactive)
CN1CCNC(=O)C1CC(=O)NCCC1=CCCCC1 (configuration not stated) | 18.4% (active)
CCN(CC)S(=O)(=O)c1ccc(C(=O)N2CCN(C3=NS(=O)(=O)c4ccccc43)CC2)cc1 | -4.91% (inactive)
O=C(NCCCN1CCOCC1)c1ccc2c(c1)N(Cc1cccc(F)c1)C(=O)c1ccccc1S2 | 24.4% (active)
CCc1ccc(C(=O)OCC(=O)Nc2cccc(S(=O)(=O)NC3=NCCCCC3)c2)cc1 | 11.6% (inactive)
COc1ccccc1/C=N\Nc1cc(C)nc(-n2nc(C)cc2C)n1 | -14.4% (inactive)
O=C(CSc1nc2cccnc2n1Cc1ccccc1)N1CCc2ccccc21 | -12% (inactive)

Compound | inhibition
CCOc1ccc(NC(=S)N2CCC(NC(=O)c3ccccc3)CC2)cc1 | -6.68% (inactive)
CN(C)CCCNC(=S)N1CCN(c2nc(-c3ccccc3)cs2)CC1 | 5.73% (inactive)
CCn1c(COc2ccccc2)nnc1SCC(=O)NCc1ccco1 | 3.08% (inactive)
CC(=O)NC(C)c1nc2ccccc2n1Cc1ccccc1F (configuration not stated) | -2.12% (inactive)
Cc1ccccc1NC(=S)NC(=O)Cc1ccc(Cl)cc1 | 56.5% (active)
CC(=O)Nc1ccc(S(=O)(=O)NC2Cc3ccccc3C2)cc1 | 17.6% (inactive)
COc1ccc(CCNC(=O)c2ccccc2OCc2ccccc2)cc1 | 1.73% (inactive)
COc1ccc(-c2nc3c(s2)CCc2onc(-c4ccc(OC)cc4)c2-3)cc1 | -14.6% (inactive)
CS(=O)(=O)c1ccc(Cl)c(NC(=O)Nc2ccccc2)c1 | 4.03% (inactive)
COc1ccccc1CNC(=O)COc1ccc(C)nc1[N+](=O)[O-] | 25.7% (active)
CCOc1ccc(CN2CCC(n3nccc3NC(=O)C3CC3)CC2)cc1CO | 1.55% (inactive)
COc1ccc(N(CC(=O)Nc2cc(OC)ccc2OC)S(=O)(=O)c2c(C)noc2C)cc1 | -4.71% (inactive)
O=C(NCCNc1ccccc1[N+](=O)[O-])c1ccccc1F | 2.99% (inactive)
O=C1CCCN2N=C(SCC(=O)Nc3ccc(Br)cc3)SC2=N1 | 4.5% (inactive)
COc1cccc(CNC(=O)C2CCCN(c3ncnc4c3nc3n4CCCCC3)C2)c1 (configuration not stated) | 6.2% (inactive)
COC(=O)CN1C(=O)C(C)(C)Oc2ccc(C(=O)Nc3cccc(OC)c3)cc21 | -8.64% (inactive)
N=c1c2c(-c3ccccc3)c(-c3ccccc3)oc2ncn1Cc1ccco1 | -7.33% (inactive)
Cc1cc(C(=O)COC(=O)c2cccs2)c(C)n1-c1c(C)n(C)n(-c2ccccc2)c1=O | -14.8% (inactive)
Cn1cc(CNC(=O)c2ccc(OC3CCN(Cc4ccccn4)CC3)cc2)cn1 | -5.98% (inactive)
Cc1cc(C)cc(N(CC(=O)NCCSCc2ccco2)S(C)(=O)=O)c1 | -3.97% (inactive)
CC(=O)Nc1ccc(NC(=O)CS(=O)(=O)c2cn(CC(=O)N3CCCCC3)c3ccccc23)cc1 | -0.17% (inactive)
COc1ccc(C(=O)NC(=S)N2CCCCC2c2cccnc2)cc1OC (configuration not stated) | -2.66% (inactive)
CSCc1ccc(C(=O)Nc2cc(C)cc(C)c2)cc1 | 3.49% (inactive)

Compound | inhibition
Cn1nccc1C(=O)N1CCCC(C(=O)c2ccc(Oc3ccccc3)cc2)C1 (configuration not stated) | -11.3% (inactive)
COc1cccc(C(C(=O)NC2CCCC2)N(C(=O)c2ccco2)c2cccc(C(C)=O)c2)c1OC (configuration not stated) | 2.78% (inactive)
COc1ccc(C)cc1NC(=O)NCc1ccccn1 | -18.5% (inactive)
OCCN(Cc1ccccc1)Cc1ccc(Cl)cc1 | -3.11% (inactive)
COc1ccccc1C(=O)N/C(=C/c1ccco1)C(=O)Nc1ccc(C(=O)O)cc1 | 0.36% (inactive)
Cc1c(CCO)c(=O)n(-c2ccccc2)n1S(=O)(=O)c1ccc(F)cc1 | 33% (active)
Cc1nonc1NC(=O)c1oc2ccccc2c1C | -9.19% (inactive)
CCOC(=O)c1cnc2ccc(F)cc2c1Nc1ccc2c(c1)OCCO2 | -2.1% (inactive)
O=C(COC(=O)C1CCCCC1)Nc1ccc([N+](=O)[O-])cc1 | 23.9% (inactive)
Cn1c(=O)c([N+](=O)[O-])c(Oc2ccccc2)c2ccccc21 | 101% (active)
Cc1ccc(Nc2nnc(SCC(=O)c3cc4ccccc4o3)s2)cc1C | -6.61% (inactive)
C[C@@H]1C[C@@H]2O[C@H]2/C=C\C=C\C(=O)Cc2c(Cl)c(O)cc(O)c2C(=O)O1 | -17.8% (inactive)
COc1ccccc1CN1CCN(C(c2ccccc2)c2ccccc2)CC1 | -16.5% (inactive)
CCC1=Nc2cc(C(=O)NCCN3CCCC3)ccc2Sc2ccc(C)cc21 | -5.13% (inactive)
COc1ccc2c(c1)c(C(=O)N/N=C/c1cccs1)c(C)n2C | -1.8% (inactive)
O=C(NCc1ccco1)/C(=C/c1ccco1)NC(=O)c1ccccc1 | -4.86% (inactive)
COc1ccc(C(=O)N2CCc3cc(OC)c(OC)cc3C2c2cccc([N+](=O)[O-])c2)cc1 (configuration not stated) | -1.43% (inactive)
Cc1ccc(S(=O)(=O)CC(=O)Nc2c(C)n(C)n(-c3ccccc3)c2=O)cc1 | 1.37% (inactive)
O=C(NCCc1ccccc1)C1CC1 | -22.6% (inactive)
O=[N+]([O-])c1ccc(N(CCO)Cc2ccccc2)c([N+](=O)[O-])c1 | 23.9% (active)
Cc1cccc(NC(=S)NCCc2ccc(Cl)cc2)c1C | -3.82% (inactive)
Cc1nn(C)cc1S(=O)(=O)N1CCN(c2ccc(F)cc2)CC1 | -4.94% (inactive)
CN(Cc1ccccc1)c1nc2c(c(=O)[nH]c(=O)n2C)n1CCSc1nc2ccccc2[nH]1 | -4.5% (inactive)

Compound | inhibition
CCNC(=O)c1cnn(-c2ccccc2)c1-c1ccccc1 | -4.37% (inactive)
CC1CN(C(=O)CCC(=O)NCCCN2CCC(Cc3ccccc3)CC2)c2cc(Cl)ccc2O1 (configuration not stated) | 25.7% (active)
CC1=CCC2C(=O)N(c3cccc(C(=O)NC(C)c4ccccc4)c3)C(=O)C2C1 (configuration not stated) | 0.74% (inactive)
CC(C)[C@H](NC(=O)N1CCn2c1nc1ccccc12)C(=O)NC1CC1 | -2.43% (inactive)
COCC(=O)N1CCCC(C(=O)c2ccc(C(F)(F)F)cc2)C1 (configuration not stated) | -16.7% (inactive)
COc1ccc(Nc2ncc(F)c(N3CCOCC3)n2)cc1 | -9.42% (inactive)
COc1ccc(OCC(O)CNCCNc2nccc(C(F)(F)F)n2)cc1 (configuration not stated) | -3.59% (inactive)
COc1ccc2[nH]c(=O)c(C3c4cc(OC)c(OC)cc4CCN3C(=O)c3ccco3)cc2c1 (configuration not stated) | -13.4% (inactive)
O=C(COc1ccc([N+](=O)[O-])cc1)Nc1ccc(N2CCCC2)cc1 | -6.84% (inactive)
O=C(NC(=O)c1ccccc1)Nc1ccccc1O | 40.9% (active)
CC(=O)c1ccc(NC(=S)NC(=O)CC(C)C)cc1 | -3.47% (inactive)
CC(C)c1ccc(C(=O)OC2CCOC2=O)cc1 (configuration not stated) | -10.7% (inactive)
CCCC(=O)N1CCc2[nH]c3ccccc3c2C1 | 1.42% (inactive)
COc1ccc(NC(=S)N2CCc3cc(OC)c(OC)cc3C2)cc1 | 2.63% (inactive)
O=C(c1ccccc1)N1CCC(CC2CC(c3ccc(Cl)cc3)=NO2)(C(=O)NCC2CCCCC2)CC1 (configuration not stated) | -2.72% (inactive)
CCN(CC)CCCNC(=O)c1c(O)c2cc(F)cc3c2n(c1=O)C(C)CC3 (configuration not stated) | 4.5% (inactive)
CCC(C(=O)Nc1ccc(C(C)C)cc1)c1ccccc1 (configuration not stated) | 55.6% (active)
COc1ccc(C(=O)Nc2ccc(NC(=O)C(C)C)nc2)cc1 | 19.8% (inactive)
CCCCN(CC)C(=O)c1ccc2c(c1)OCO2 | 11.2% (inactive)
Cc1cc(C(=O)NCCc2ccc(Cl)cc2)c(C)o1 | -6.42% (inactive)
N#CC1=C(SCc2ccc(C#N)cc2)N=C(N)C(c2nc(-c3ccccc3)cs2)C12CCCCC2 (configuration not stated) | 28.4% (active)
CCN1/C(=C/c2ccc3ccc(C)cc3[n+]2CC)Sc2ccccc21 | 38.4% (active)
CCOC(=O)C1CSC(CC(=O)Nc2ccc(OCC)cc2)C(=O)N1 (configuration not stated) | 31.6% (active)

Source: PubChem BioAssay AID1861 (The Scripps Research Institute Molecular Screening Center, 2009)
